The full ranking holds about 1,800 sequences; the median of “median log2 fold change of GCK-ALFA target abundance (FLAG IP / Myc IP barcode read proportion)” is about 0.14, and the lowest 2% start at about -0.84. The full list was thinned out, with the lowest values kept by preference.
T1: TRAF2, Q12933
T1 chain: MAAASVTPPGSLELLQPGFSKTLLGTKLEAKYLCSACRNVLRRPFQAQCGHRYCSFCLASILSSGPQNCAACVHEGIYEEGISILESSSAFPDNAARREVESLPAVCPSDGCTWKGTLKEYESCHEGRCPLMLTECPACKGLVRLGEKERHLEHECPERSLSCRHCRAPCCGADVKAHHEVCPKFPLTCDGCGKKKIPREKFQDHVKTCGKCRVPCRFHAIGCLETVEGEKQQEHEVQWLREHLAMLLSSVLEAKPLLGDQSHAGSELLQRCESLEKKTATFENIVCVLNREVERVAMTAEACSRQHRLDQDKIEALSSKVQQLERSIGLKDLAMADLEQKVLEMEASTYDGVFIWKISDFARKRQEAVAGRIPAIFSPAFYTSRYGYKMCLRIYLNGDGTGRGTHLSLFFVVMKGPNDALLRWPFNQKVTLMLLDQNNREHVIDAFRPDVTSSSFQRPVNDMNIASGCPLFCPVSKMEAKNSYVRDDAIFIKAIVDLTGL

B1: traf2_out_11_169_812 (protein)
chain: EEKEKNRKINDFALELNDEAKKELLKHAKALAKKAGLDVAEVEAIFEKHKNSSLSAVAAALIAYFKSKGKEEEAAAVLAKYEELKEEINKKVTEKIKELE
B2: traf2_out_17_178_1659 (protein)
chain: NKEEARAEISAATDELIDLTEATADRLLAILEADGTASPEELAALREARRLGSATTTRALMEAAVPRSPRSAEVAALLDDFTKRSGELAKKIAEAYKKYE
B3: traf2_out_8_174_2574 (protein)
chain: SERERLRIVSEVLTEFADILDEAEERLEALKDLPLEELRKESQKILDEALKRIDEIEERRVKEVDEETAELIRRAARSAKQQLRNMVEGTIKRKELREKA
B4: traf2_out_11_169_824 (protein)
chain: AEAERNRKINDKALELNDKAKEKLKEFALELAKKAGLDVEEVKAIFEKHKGASLSAIAAALIEYFRSKGKEEEAEAVLKKYEELKDEINKEMAKFLKELE
B5: traf2_out_12_165_941 (protein)
chain: SMRERTEEIVRRAEEEIRRIADAAIAEIRANPDLTPEEVAALRERAVDEMVEVRQRALNELYKAGASIDELAEASERLRRVFDEARARLDAAAAEHLAAR
B6: traf2_out_11_169_848 (protein)
chain: EEEEKNRKIIDKALELNDKAKEELRAHALALAKKAGLDTAAVEAIFEANKGKSLSAVAAALIAWFKAQGKDAEAAAVEAKYEELKEKINKEMTKFLKELE
B7: traf2_out_6_169_2491 (protein)
chain: SMAEELKKEAERHLKTAKELYEIAKTIYNQAINNKNYENIDDYIEALETIKNAYKHHYDKAIEYYKKLGNEEEAEKLEKEKEKKLKEIDEMIKKLKELKK
B8: traf2_out_14_17_1291 (protein)
chain: DIIEKLEEILKTAKELAKKYPELKLELTQLERKAESALVLAEMYEEDPSYKPELIQGLKNLIKLAKEVAEKLKPISAEAVKKLEEMEETAKEILKEVEAE
B9: traf2_out_20_3_2179 (protein)
chain: EELEEELEEELEEALELIKEAAKLADEETAKKLEELAERLKESRELSYEDRLVELSEIRRELLELAEAAKAAGKEELAAVLEEAAEELNEAMNLVYEIIE
B10: traf2_out_20_38_2002 (protein)
chain: SMEEEEEERLKEIIDVANEAYDEATERIEALRAAGKSVEEIAAIVRAEVAELLDAAGLEEERDELLADIDRALSSPDALRLFARILARARALVKQKELNE
B11: traf2_out_20_38_2003 (protein)
chain: SEEEEEERKLEEIIEVANEAYDEATERIAAMVAAGKTVEEIAAEVRAEVTRLLDAAGLEEERDELLADIDRALASPNALRLFARILARARALVKQKELNK
B12: traf2_out_13_95_1094 (protein)
chain: SKEVAEKIMEIADKMLDESLEVLKKLLEEMKKKGKLEEEIKEVLELAENQSINEAIHKLKELAKKYPEVKELLEKAIEELEEIRRKAGKEVAKILKEEKE
B13: traf2_out_8_174_2572 (protein)
chain: DEEKRLKVVADFSTEMADILDEFEEELKKASDLPLEELKKKAEELKKEALEKIDKLKKEWEAKVDEETAKLVQRAANSAKQQIENMAKGAILRKELEDAA
B14: traf2_out_16_177_1462 (protein)
chain: ELDKIMDRIVVLSKIKRAAEYAIENKKEEAEKYLKEAEKEAEEAGDEEGLKKIKELKELMEKNTEEAKKKLKELAKEAQKEAGKLVDEAEALLKARAAAE
B15: traf2_out_20_38_2031 (protein)
chain: SEEEEEKKRLEEAIKVANDAYDRYTERFAALRAAGRTVEEMAAETRAEVRELLTAAGLEEEAEELIADIDLALGSPEAERLLVRILARAEALVWQKKKNE
B16: traf2_out_11_169_830 (protein)
chain: EEAEKNRKINDFALELEEKAKEEFKKFVLELAKEEGLDVEEIKKIFEENKNKSLSAIAAAVIEYFKSKGKEEAAEKVLKKYEELKEKINKEATEKIKELE
B17: traf2_out_6_156_2413 (protein)
chain: MVEKIFEETLKKVEELIKKLSKASEEKKISYISKIAGTVYKALQQLREAGASLEEIKEFSERLKKEIEKLLKEAGLDEKTRNLVLSSVNAVFTVAIEEAK
B18: traf2_out_18_167_1822 (protein)
chain: SAETEAEIERLTDELVRVSEIRRLALLALEALRTDPAAADAARDALIAALNEVPEFRPDAAALRAAPRAELPALLERIAERAQRRAQELYERREELKKKQ
B19: traf2_out_3_89_2308 (protein)
chain: MEERKKTIEEMEKQMEAYVKGFEKSAKFVAKQMLADGMSLDTLRGVLEAAKSALLEVLRETAKERGLSEEEIEKLLKKAEEELNKVVDEVVADAAAKRAA

Molecular target: T1, TRAF2, Q12933
Assay: median log2 fold change of GCK-ALFA target abundance (FLAG IP / Myc IP barcode read proportion) (log2 ratio); each designed protein is fused to an ALFA-tag nanobody in HEK293 cells to bring the named protein to FLAG-tagged glucokinase (GCK); Myc marks an untargeted standard; higher = target protein stabilised (more abundant)
Settings: target protein: 3xFLAG-MCP-GCK-ALFA reporter; HEK293 landing pad (RPLP)
In short: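 Binders fused to an ALFA nanobody were recombined as a library into HEK293 landing-pad cells, which were induced with 2 μg mL^−1 doxycycline and then transfected to express a FLAG-tagged target and a Myc-tagged standard. After 48 h, circular RNA barcodes recovered by anti-FLAG and anti-Myc immunoprecipitation of lysates were reverse transcribed, amplified and sequenced. Each binder's target abundance is the median log2 ratio of FLAG to Myc barcode read proportions, from barcodes present at ≥10^−7 in both replicates, binders carrying ≥3 barcodes per replicate, a 10^−6 pseudocount and pooled replicates.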
B1 was tested, and the “median log2 fold change” value was 0.302.
B2 was tested, and the “median log2 fold change” value was 0.0548.
With B3 the “median log2 fold change” value was -0.187.
B4 was tested, and the “median log2 fold change” value was 0.0712.
For B5, the “median log2 fold change” value was -0.0195.
With B6 the “median log2 fold change” value was -0.138.
B7 was tested, and the “median log2 fold change” value was -0.373.
In the case of B8, the “median log2 fold change” value is reported as 0.128.
For B9, the “median log2 fold change” value was -0.145.
For B10, the “median log2 fold change” value was -1.43.
For B11, the “median log2 fold change” value was -0.767.
In the case of B12, the “median log2 fold change” value is reported as -0.0821.
B13 was tested, and the “median log2 fold change” value was 0.209.
With B14 the “median log2 fold change” value was -0.0546.
For B15, the “median log2 fold change” value was -0.852.
B16 was tested, and the “median log2 fold change” value was 0.00164.
With B17 the “median log2 fold change” value was 0.231.
In the case of B18, the “median log2 fold change” value is reported as 0.336.
With B19 the “median log2 fold change” value was -0.103.

From the supplement of paper PMC12632987
